A selection: hits, their analogues and other compounds. The true share with any hit is near 4.7%.
DRD3 antagonist – blocks the human D3 dopamine receptor; D3R cells, DiscoveRx beta-arrestin luminescence, antagonist mode; hits give low values; max response, negative = inhibition, %; actives 2.5% (n = 360,000); in the data active = max response below about -50%; inconclusive = no clear call, values can overlap the other calls; note: % is set by controls: 0 for no effect and ±100 for the full control effect
Target sequence (P35462 whole entry, looked up): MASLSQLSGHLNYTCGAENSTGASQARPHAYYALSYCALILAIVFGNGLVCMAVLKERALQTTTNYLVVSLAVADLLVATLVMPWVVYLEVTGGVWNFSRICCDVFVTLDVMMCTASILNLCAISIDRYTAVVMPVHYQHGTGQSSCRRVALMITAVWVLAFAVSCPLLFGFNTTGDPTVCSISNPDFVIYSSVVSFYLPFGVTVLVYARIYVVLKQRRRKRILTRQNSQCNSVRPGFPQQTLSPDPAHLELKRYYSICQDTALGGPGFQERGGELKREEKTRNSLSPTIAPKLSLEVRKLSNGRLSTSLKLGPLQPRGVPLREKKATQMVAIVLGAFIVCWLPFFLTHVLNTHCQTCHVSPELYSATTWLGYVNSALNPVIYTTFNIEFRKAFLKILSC
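Cells plated overnight at 1500 cells/well, then exposed to library compounds with dopamine controls for 90 minutes at 37 degrees C. DiscoveRx reagent added for 30–60 minutes at room temperature; luminescence read, quantitative HTS format.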
HepG2 viability – kills HepG2 cells in TGF-b inhibitor counter-screen | HepG2 CAGA-GFP viability, ATP luminescence, 18 h | Potency, µM (highest dose often 46.1 µM), for the others: top-dose activity change, negative = cytotoxicity, usual class: cytotoxic | actives 0.76% (n = 410,000); note: potency is the fitted concentration of half-maximal effect
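CellTiter-Glo luminescence gave cytotoxicity after 18 hours at 37 degrees C. The cells were HepG2 CAGA-GFP in 1% FBS DMEM, stimulated with 500 pg/mL TGF-beta after compound addition. %Activity was normalised to no-cell wells (complete cell-killing) and DMSO (no toxicity), and curves were fitted and classified.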
D3 ag – agonists of human D3 dopamine receptor; P35462; D3R DiscoveRx beta-arrestin cells, luminescence, 90 min; max activation, %; actives 0.58% (n = 410,000); AID 652048; in the data active = max activation above about 30%; note: 0% is about no effect
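Agonist mode: compounds and dopamine controls were applied to plated cells for 90 min at 37 degrees C after an overnight attachment at 1500 cells/well. Luminescent read-out followed 30 - 60 minutes at room temperature with DiscoveRx detection reagent.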
S2 tox – viability counter-screen for ATXN expression inhibitors; S2 cells (HEK-293 line with an ATXN2-luciferase reporter) viability, CellTiter-Fluor protease fluorescence, 24 h; Potency, µM (doses to about 56.7 µM), hits mostly cytotoxic; actives 0.49% (n = 400,000); AID 651635; note: potency is the fitted concentration of half-maximal effect; nearly all actives have a fitted effect of over 40% in size
ATXN2 expr inh – inhibitors of ATXN2 expression; HEK-293 ATXN2-luciferase reporter, luminescence, 24 h; Potency, µM (highest dose often 57 µM), inactives show top-dose activity change, negative = inhibition, usual class: inhibitors; actives 0.72% (n = 360,000); AID 1745845; note: potency is the fitted concentration of half-maximal effect; % is set by controls: 0 for no effect and ±100 for the full control effect; nearly all actives have a fitted effect of over 55% in size
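ATXN2-luciferase reporter cells (luciferase flanked by upstream and downstream ATXN2 gene portions) were treated 24 h at 37 °C with compounds at up to 57 uM. SteadyGlo luminescence gave expression; GF-AFC fluorescence gave viability.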
TGFb SMAD3 inh – blocks TGF-b signaling | HepG2 CAGA-GFP TGF-b/SMAD3 reporter, GFP fluorescence, 18 h; TGF-beta stimulated, 500 pg/mL final | Potency, µM (titrated, usually from 46.1 µM), for inactives: top-dose activity, negative = inhibition, actives largely listed as inhibitors | actives 1.2% (n = 410,000) | AID 588855; note: potency is the fitted concentration of half-maximal effect; % is set by controls: 0 for no effect and ±100 for the full control effect; nearly all actives have a fitted effect of over 65% in size
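TGF-beta reporter screen: HEPG2 CAGA-GFP, 1% FBS, 500 pg/mL TGF-beta final, 18 h; per-cell GFP summed per well; curves fitted and categorized by class.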
An asterisk follows results filed as active; i = inactive; ? = inconclusive; . = no result shown. Unless noted, calls come from the whole dose curve; as a rule, active = well fitted curve in the direction sought with a large enough effect; inconclusive = small, poorly fitted or top-dose-only effect, or another doubt; inactive = no such curve, though single readings can be large; an effect the other way counts as inactive or inconclusive.

SMILES	DRD3 antagonist	HepG2 viability	D3 ag	S2 tox	ATXN2 expr inh	TGFb SMAD3 inh
Cc1cccc(NC(=O)C2CCC(CNS(=O)(=O)c3ccc(Br)s3)CC2)c1 (configuration not stated)	.	-55%	-7	i	-1%	-14%
Cc1c(C(=O)NCc2ccco2)cnn1-c1ncc2c(n1)-c1ccccc1CC2	.	.	.	i	.	.
C=CCC[C@H](Cc1ccc(F)cc1)C(=O)OC[C@@H](Cc1c[nH]c2ccccc12)NC(=O)[C@@H](CC=C)CC(=O)N[C@@H](CO)Cc1ccccc1	-20	-56%	-2	13µM*	?	10µM*
S=c1[nH]cc(-c2ccccc2)n1-c1ccccc1	-7	5%	-2	i	-11%	-15%
Nc1ncnc(Sc2ccccc2)c1[N+](=O)[O-]	-8	7%	3	i	28%	-26%
COc1cc(=O)n2c(c1C(=O)N(C)Cc1nonc1C)CCN(C(=O)c1cc(C)cc(C)c1)CC2	.	.	.	i	.	.
O=C(Nc1ccc(CN2CCCCC2)cc1)c1cccc(Br)c1	2	-5%	-7	i	-11%	5%
Cc1cccc(CNC(=O)c2cnc3c(-c4cccc(C)c4)c(C)nn3c2C)c1	.	-2%	0	.	.	6%
Cc1ccc(OCCn2c(Br)nc3c2c(=O)n(C)c(=O)n3C)cc1	15	-1%	35*	i	-13%	2%
CC(=O)N1CCc2cc(Br)cc(S(=O)(=O)NCCCN3CCCC(C)C3)c21 (configuration not stated)	-60*	-16%	-5	i	2%	-3%
CCc1ccc(NC(=O)c2ccc(F)c(S(=O)(=O)NCc3ccc(Cl)c(Cl)c3)c2)cc1	.	-61%	3	.	.	?
CCn1cc(Cl)c(C(=O)Nc2ccccc2C(N)=O)n1	-20	5%	48*	i	17%	-2%
O=C1c2cccnc2C(O)N1Cc1ccc(F)cc1 (configuration not stated)	-66*	1%	4	i	7%	-3%
CCOc1ccc(NC(=O)c2cc3c(C)nn(-c4ccccc4)c3s2)cc1	.	-14%	5	i	2%	-8%
COc1ccc(CCNc2ncnc3c2oc2ccccc23)cc1OC	12	-41%	22	.	28µM*	?
COc1ccc(C2C(C(=O)NCc3ccco3)c3ccccc3C(=O)N2C)cc1 (configuration not stated)	1	-15%	0	i	-16%	4%
Cn1ccnc1SCC(=O)Nc1cccc(C(F)(F)F)c1	-10	-2%	-13	i	5%	-4%
O=C(Nc1cccc(C(=O)OCc2cc(=O)n3c4c(sc3n2)CCCC4)c1)c1ccc(Cl)cc1	.	-31%	10	.	.	10µM*
CC1CCC(C(C)C)C(OC(=O)COC(=O)c2cccn2C)C1 (configuration not stated)	6	-78%	5	i	1%	-1%
CCOC(=O)c1cc2c(=O)n3ccccc3nc2n(CCCOC)c1=NC(=O)c1c(-c2c(F)cccc2Cl)noc1C	.	-18%	-5	i	13%	5%
CCCCCCCC[n+]1cccc2c3ccccc3ccc21	17	-10%	0	?	.	1.4µM*
COC(=O)c1ccc(C)c(NC(=O)CCNC(=O)c2ccc([N+](=O)[O-])cc2)c1	12	4.5µM*	1	i	8%	-4%
COc1ccc(N(Cc2ccccc2)C(=O)c2nc(S(C)(=O)=O)ncc2Cl)cc1	.	-109%	-27	.	.	2µM*
CCOC(=O)C1=C(CSc2nc3ccccc3s2)NC(=O)NC1c1cc(C)ccc1C (configuration not stated)	34	11µM*	31*	?	-36%	11µM*
COc1cc(C(=O)N2CCC(C(=O)Nc3cccc(C(C)=O)c3)CC2)cc(OC)c1OC	-53*	7%	0	i	8%	-1%

High-throughput results as filed in PubChem BioAssay.
